Shown are actives, neighbours in structure and some others; about 3.6% of the full set was active somewhere.
DUSP3 inh = DUSP3 (human) phosphatase inhibition; AID 1654; inhibition, % at 13.3 µM; recombinant VHR phosphatase, pNPP absorbance; hit rate 0.52% among 290,000; P51452; in the data active means inhibition above about 50%
Target sequence (P51452 whole entry, looked up): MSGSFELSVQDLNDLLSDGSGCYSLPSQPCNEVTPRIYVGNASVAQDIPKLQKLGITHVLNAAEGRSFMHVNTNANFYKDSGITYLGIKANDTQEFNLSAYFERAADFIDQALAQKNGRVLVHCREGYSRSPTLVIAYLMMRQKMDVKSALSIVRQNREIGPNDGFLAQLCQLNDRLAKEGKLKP
GDH-TPI inh = GDH-TPI coupled enzyme inhibition counter-screen; GDH-TPI coupled enzyme counterscreen, NADH absorbance; inhibition, % at 4.8 µM; hit rate 1.2% among 360,000; in the data active means inhibition above about 30%
Mtb hypoxia inh = reduces hypoxia-regulated biosensor signal in M. tuberculosis. M. tuberculosis hypoxia-regulated fluorescent reporter, fluorescence. fluorescence inhibition, % (no concentration beside the values). hit rate 0.1% among 300,000; in the data active means fluorescence inhibition mostly above about 23%, no sharp cut-off; inactive means mostly below about 17%
Mtb betalactam = beta-lactam sensitization of Mtb H37Rv; M. tuberculosis H37Rv growth with meropenem, percent inhibition; inhibition, % at 25 µM; hit rate 0.27% among 330,000; AID 434955; call rule not given here;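 further: growth measured after seven days incubation then overnight dye step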
Mtb FBA inh = inhibitors of M. tuberculosis fructose-bisphosphate aldolase. hit rate 2.3% among 360,000. inhibition, % at 1 µM. purified M. tuberculosis FBA, fluorescence read-out. P9WQA3; in the data active means inhibition above about 27%
Target sequence (P9WQA3 whole entry, looked up): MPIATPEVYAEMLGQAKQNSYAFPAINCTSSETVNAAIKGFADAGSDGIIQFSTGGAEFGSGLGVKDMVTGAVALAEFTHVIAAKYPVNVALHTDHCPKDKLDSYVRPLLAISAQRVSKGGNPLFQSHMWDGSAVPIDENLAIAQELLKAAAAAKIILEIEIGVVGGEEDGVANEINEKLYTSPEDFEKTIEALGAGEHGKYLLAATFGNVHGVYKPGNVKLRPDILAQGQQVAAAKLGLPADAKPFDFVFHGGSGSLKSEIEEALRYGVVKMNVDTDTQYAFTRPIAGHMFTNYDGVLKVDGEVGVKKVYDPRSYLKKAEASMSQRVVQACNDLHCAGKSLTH
Each line names hits and unclear results; the compound was inactive in the other large screens.

CCOC(=O)c1c(CN2CCCCC2C)oc2ccc(OC)cc12 (configuration not stated)	Mtb betalactam inconclusive
COc1ccc(-c2ccnc3nc(N4CCOCC4)nn23)cc1	GDH-TPI inh 34.0, Mtb FBA inh 84.0
Cc1ccc(C2C3C(=O)N(c4ccccc4)C(=O)C3[C@]3(C)C(=O)N(CC4CC4)CC(=O)N23)o1 (some centres not stated)	none (no result: DUSP3 inh, GDH-TPI inh, Mtb betalactam, Mtb FBA inh)
CC(=O)C1=C(O)C(=CC=Cc2ccccc2)OC1=O	GDH-TPI inh 31.0 (no result: DUSP3 inh, Mtb hypoxia inh, Mtb betalactam)
COc1cc(OC)cc(-c2c(C#Cc3ccsc3)c3cc(-c4ccc5cc[nH]c5c4)ccc3n2C)c1	GDH-TPI inh 33 (no result: DUSP3 inh)
COc1cc(CCCN2C(=O)C(=O)NCC2C(C)O)cc(OC)c1OC (configuration not stated)	none (no result: DUSP3 inh, GDH-TPI inh, Mtb betalactam, Mtb FBA inh)
COc1ccc(-c2cc3nc(-c4ccccc4)cc(N4CCN(C(=O)c5ccsc5)CC4)n3n2)cc1	none (no result: DUSP3 inh, Mtb hypoxia inh, Mtb betalactam)
O=C(NC12CC3CC(CC(C3)C1)C2)c1ccc(=O)oc1	none (no result: Mtb hypoxia inh)
O=[N+]([O-])c1cc(-c2ccc(/C=N/c3nc4ccccn4c3-c3ccco3)o2)ccc1Cl	GDH-TPI inh 37.2 (no result: Mtb hypoxia inh)
O=c1[nH]ncc(N/N=C\c2cccs2)c1Cl	GDH-TPI inh 36 (no result: Mtb hypoxia inh)
ON=CCCn1c(=S)sc2ccccc21	none (no result: DUSP3 inh, GDH-TPI inh, Mtb betalactam, Mtb FBA inh)
O=C(O)c1ccccc1C(=O)NCc1ccc(F)cc1	none
Nc1nc2sc3c(c2cc1C(=O)NCC(=O)O)CCCC3	none
COc1cc(C=NN2CCN(Cc3ccccc3)CC2)cc(OC)c1OC(C)=O	none (no result: DUSP3 inh, GDH-TPI inh, Mtb betalactam, Mtb FBA inh)
COc1ccc2c(c1OC)C(=O)N1N=C(c3ccccc3)CC21 (configuration not stated)	none
O=C(OC1CCCCC1)c1ccc2c(c1)C1C=CCC1C(C(=O)O)N2 (configuration not stated)	DUSP3 inh 87 (no result: GDH-TPI inh, Mtb hypoxia inh, Mtb betalactam, Mtb FBA inh)
CCC(CO)Oc1cc(NCc2ccc(Cl)c(Cl)c2)c2ncn(C(C)C)c2c1 (configuration not stated)	none (no result: DUSP3 inh, GDH-TPI inh, Mtb betalactam, Mtb FBA inh)
Cc1nn(-c2ccccc2)c(Oc2ccc(F)cc2)c1C=Nn1cnnc1	none (no result: DUSP3 inh, GDH-TPI inh, Mtb betalactam, Mtb FBA inh)
CCOc1ccc(-c2nnc(-c3cccs3)o2)cc1OCC	none (no result: Mtb betalactam)
CCC(C)C(N)c1cn(C(CCCCN)C(=O)N2CCNCC2)nn1 (configuration not stated)	none (no result: DUSP3 inh, GDH-TPI inh, Mtb betalactam, Mtb FBA inh)
Cc1cc(C)c(NC(=O)Cn2ncc3ccccc32)c(C)c1	DUSP3 inh 57
Cc1cc(O)c(C)c(O)c1/C=N/NC(=O)c1cccnc1	GDH-TPI inh 31.4 (no result: Mtb hypoxia inh)
CC(=NN1CCN(c2ccc(Cl)cc2)CC1)c1ccco1	none (no result: DUSP3 inh, GDH-TPI inh, Mtb betalactam, Mtb FBA inh)
Cc1cc(OCC(=O)N2CCC(O)(c3ccc(Cl)cc3)CC2)c2c(C)cc(=O)oc2c1	none
CCOc1cc(C2Nc3ccccc3NC3=C2C(=O)CC(C)(C)C3)ccc1OC(C)=O (configuration not stated)	GDH-TPI inh 43.4
Cc1cc(C)[n+](-c2ccc(C(C)C)cc2)c2[nH]c(=O)[nH]c(=O)c12	Mtb FBA inh active
Cc1ccc2c(COC(=O)c3ccccc3Br)cc(=O)oc2c1	DUSP3 inh 59.7
O=C(NCCCN1CCCC1)c1ccc2c(c1)N(Cc1ccccc1F)C(=O)c1ccccc1S2(=O)=O	DUSP3 inh 51
O=C(COC(=O)c1cccnc1Cl)NC1CCCCCC1	none (no result: DUSP3 inh)
Cc1cccc(N2CCN(C(=O)COc3ccc4ccc(=O)oc4c3)CC2)c1C	none
CCC(C)NC(=O)c1cn(CC)c2cc(N3CCN(C(=O)c4ccco4)CC3)c(F)cc2c1=O (configuration not stated)	Mtb FBA inh 54.3
CNc1cnc(-c2ccc(F)c(F)c2F)cn1	Mtb FBA inh 165.9 (no result: DUSP3 inh, Mtb hypoxia inh, Mtb betalactam)
O=c1[nH]ncc(NN=Cc2ccncc2)c1Cl	none (no result: DUSP3 inh, GDH-TPI inh, Mtb betalactam, Mtb FBA inh)
CCN1CCN(c2nc3ccccc3n3cnnc23)CC1	GDH-TPI inh 32.5
Cc1ccc2nc(-c3ccc(NS(=O)(=O)c4c(C)n(C)c(=O)n(C)c4=O)cc3)sc2c1	none (no result: Mtb hypoxia inh)
CCOC1OC(C(=O)N2CCN(C)CC2)=CC(C(C)(C)C)C1CCCO (configuration not stated)	none (no result: DUSP3 inh, GDH-TPI inh, Mtb betalactam, Mtb FBA inh)
Nc1nn(-c2ccccc2)c(N)c1N=Nc1ccccc1	GDH-TPI inh 34.2
Cc1ccc(C(N)=NOC(=O)C(C)c2ccc([N+](=O)[O-])cc2)cc1 (configuration not stated)	none (no result: DUSP3 inh, GDH-TPI inh, Mtb betalactam, Mtb FBA inh)
Cc1c(C)c2c(OCC(=O)NCc3ccccn3)cc3c(c2oc1=O)CCC(C)(C)O3	Mtb FBA inh active (no result: Mtb hypoxia inh)
CC(C(=O)N1CCNCC1)n1cc(CCCN=C(N)N)nn1 (configuration not stated)	none (no result: DUSP3 inh, GDH-TPI inh, Mtb betalactam, Mtb FBA inh)
O=C(NN=C1CC2C=CCC12)c1ccc(Br)o1 (configuration not stated)	none (no result: DUSP3 inh, GDH-TPI inh, Mtb betalactam, Mtb FBA inh)
Cc1cccc(-n2c3nc(=O)[nH]c(=O)c-3cc3c(C)nn(-c4ccccc4)c32)c1	none (no result: GDH-TPI inh, Mtb hypoxia inh, Mtb FBA inh)
CCN(CC)CCNC(=O)c1cc2c(-c3ccc(Cl)cc3)nn(C)c2s1	Mtb FBA inh 136 (no result: Mtb hypoxia inh)
COc1ccc(C2CC(c3ccccc3)=NN2c2ccc(S(N)(=O)=O)cc2)cc1OC (configuration not stated)	Mtb FBA inh active
O=C(N/N=C/c1sc(=O)n(-c2ccccc2)c1Cl)c1ccccc1	GDH-TPI inh 31.1 (no result: Mtb hypoxia inh)
C=CCn1c(CC(=O)OC)csc1=Nc1ccc(C(C)=O)cc1	GDH-TPI inh 30.8
COC(=O)CCc1c(C)c(C(=O)c2ccc(F)cc2)c2ccccn12	none

Bioassay records (PubChem)
